esBAF inh: SWI/SNF esBAF complex inhibition | mouse ES cells, Bmi1-luciferase knock-in reporter, 24 h; 100% = twice the neutral-well signal | reporter increase, % at 12.5 µM | 350,000 compounds, 2% hits | AID 602393; in the data active means activation above about 40%; inconclusive means no clear call, values can overlap the other calls;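 further: a rise in the Bmi1 reporter signal indicates esBAF inhibition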
Gli-Sufu antag: Gli-Sufu pathway antagonism; inhibition, % at 5 µM; Sufu-KO-LIGHT fibroblasts, Gli luciferase reporter luminescence; 340,000 compounds, 0.74% hits; AID 588413;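 active means inhibition above about 55%, limit read from the data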
697 NFkB inh: inhibitors of the PMA/ionomycin-induced NF-kB reporter in 697 B cells | inhibition, % at 4 µM | AID 435022 | 697 B-cell NF-kB luciferase reporter, 16 h | 330,000 compounds, 0.33% hits; in the data active means inhibition above about 35%
SMARCA2 act: SMARCA2 function activation, primary screen. MG213 cells, MMTV-luciferase reporter, dexamethasone, overnight. activation, % at 9.1 µM. 370,000 compounds, 1% hits. AID 652017; in the data active means activation above about 7.8%
Jurkat NFkB inh: lowers PMA/ionomycin-induced NF-kB signal in Jurkat cells. PMA/ionomycin-induced NF-kB luciferase reporter, luminescence. inhibition, % at 4 µM. 330,000 compounds, 0.53% hits. AID 435003; in the data active means inhibition above about 50%
697 NFkB conf: lowers PMA/ionomycin-induced NF-kB signal in 697 B cells; shares compounds with 697 NFkB inh; 697 B-cell NF-kB luciferase, 16 h; inhibition, % at 4 µM; 2,000 compounds, 35% hits; AID 449746; in the data active means inhibition mostly above about 28%, no sharp cut-off; inactive means mostly below about 22%
Of the large screens only hits and unclear results are named; the others gave an inactive call (follow-up assays come after a bar, where shown). An excerpt weighted towards active compounds, which were near 3.3% of everything screened.

COc1ccc(/C=C/c2ccccc2)cc1[C@H]1[C@H]2C=CC[C@@H](C)[C@@H]2C(=O)N1Cc1ccccc1	697 NFkB inh 65 | 697 NFkB conf 32
CNC[C@H]1Oc2ccc(NC(=O)Nc3ccc(F)cc3)cc2C(=O)N([C@H](C)CO)C[C@@H]1C	none (no result: Gli-Sufu antag, 697 NFkB inh, SMARCA2 act, Jurkat NFkB inh)
CO[C@@H]1CN(C)C(=O)c2cc(NS(C)(=O)=O)ccc2OC[C@H](C)N(C(=O)c2ccc3c(c2)OCO3)C[C@@H]1C	none (no result: Gli-Sufu antag, 697 NFkB inh, SMARCA2 act, Jurkat NFkB inh)
CCOc1ccc(/C=C2/SC(=S)N(CCC(=O)Nc3ccc(C(=O)O)cc3)C2=O)cc1	697 NFkB inh 77.0 | 697 NFkB conf 77.0
Cc1cc2ncc(-c3cccc(Cl)c3)cn2n1	none (no result: esBAF inh)
O=C(NCCc1ccc(Cl)cc1)c1ccc2nc(N3CCOCC3)sc2c1	none
O=C(Nc1nccs1)c1cc2c(s1)CCCCC2	none (no result: esBAF inh) | 697 NFkB conf inactive
O=c1[nH]c(=O)n(Cc2ccccc2)c2c1C(C(F)(F)F)(C(F)(F)F)N=C(c1ccco1)N2	none
COc1ccc(NC(=O)Nc2ccc3c(c2)C(=O)N([C@H](C)CO)C[C@@H](C)[C@@H](CN(C)Cc2ccncc2)OCCCC[C@@H](C)O3)cc1	none (no result: Gli-Sufu antag, 697 NFkB inh, SMARCA2 act, Jurkat NFkB inh)
C[C@H]1CN([C@@H](C)CO)C(=O)Cc2cc(NC(=O)NC3CCCCC3)ccc2O[C@@H]1CN(C)C(=O)NC1CCCCC1	none (no result: Gli-Sufu antag, 697 NFkB inh, SMARCA2 act, Jurkat NFkB inh)
C[C@@H]1CN([C@H](C)CO)C(=O)c2cc(Br)cnc2O[C@H]1CN(C)C(=O)C1CC1	none (no result: Gli-Sufu antag, 697 NFkB inh, SMARCA2 act, Jurkat NFkB inh)
COc1ccccc1C(=O)N/N=C(\C)CC(=O)Nc1ccc2c(c1)OCCO2	none
COc1ccc(NC(=O)N(C)C[C@H]2OCCCC[C@H](C)Oc3ccc(NC(=O)CCCN(C)C)cc3C(=O)N([C@@H](C)CO)C[C@H]2C)cc1	none (no result: Gli-Sufu antag, 697 NFkB inh, SMARCA2 act, Jurkat NFkB inh)
COc1ccc(/C=N\n2nnc3ccccc32)cc1	none (no result: esBAF inh) | 697 NFkB conf inactive
Cc1c(O)ccc(/C=N/Nc2ncccc2[N+](=O)[O-])c1O	none | 697 NFkB conf inactive
COc1ccc(NC(=O)N(C)C[C@H]2Oc3ccc(NC(=O)C4CC4)cc3C(=O)N([C@H](C)CO)C[C@H]2C)cc1	none (no result: Gli-Sufu antag, 697 NFkB inh, SMARCA2 act, Jurkat NFkB inh)
CCC(CO)Oc1cc(NCc2ccc(Cl)cc2Cl)c2ncn(C(C)C)c2c1 (stereo not given)	none
Cc1nn(C)cc1CN1CCC(CO)(CCOc2ccccc2)CC1	697 NFkB inh 43.1 (no result: esBAF inh) | 697 NFkB conf inactive
COc1cc(=O)n(C)c2cc(N(C)C)ccc12	697 NFkB inh 36 | 697 NFkB conf inactive
CCOC(=O)c1cc(C(=O)NCc2ccc(Cl)cc2Cl)nn1C	none (no result: esBAF inh)
COc1ccccc1NC(=O)N[C@H]1CC[C@@H](CC(=O)N[C@H](C)c2ccccc2)O[C@H]1CO	none (no result: Gli-Sufu antag, 697 NFkB inh, SMARCA2 act, Jurkat NFkB inh)
Cc1nc(-c2ccccn2)sc1C(=O)Nc1ccc(F)cc1	none
Cc1nc(C)c(-c2csc(NCc3ccccc3)n2)s1	none (no result: esBAF inh)
C[C@@H]1CN([C@H](C)CO)C(=O)c2cc(NC(=O)c3ccncc3)ccc2O[C@@H](C)CCCCO[C@@H]1CN(C)S(=O)(=O)c1ccccc1	none (no result: Gli-Sufu antag, 697 NFkB inh, SMARCA2 act, Jurkat NFkB inh)
CC(C)NC(=O)Nc1ccc2c(c1)CC(=O)N([C@H](C)CO)C[C@H](C)[C@H](CN(C)Cc1ccccc1)O2	none (no result: Gli-Sufu antag, 697 NFkB inh, SMARCA2 act, Jurkat NFkB inh)
CCOc1ccc(-c2nnc(SCC(=O)NC3CC3)o2)cc1	697 NFkB inh 60 | 697 NFkB conf 56
CCS(=O)(=O)Nc1cccc(-c2ccc3nnc(C)n3n2)c1	none (no result: esBAF inh, Gli-Sufu antag)
O=C(c1cc(=O)c2ccccc2o1)N(Cc1ccccc1)C1CCS(=O)(=O)C1 (stereo not given)	none
COc1ccc(-c2ccc(C(C)=O)cc2)cc1[C@H]1[C@H]2C=CC[C@@H](C)[C@@H]2C(=O)N1Cc1ccccc1	697 NFkB inh 48 | 697 NFkB conf 49
COc1cc2[nH]c(=O)n3nc(-c4ccccc4)nc3c2cc1OC	none (no result: esBAF inh, SMARCA2 act)
C[C@@H]1CN([C@H](C)CO)C(=O)c2cc(NC(=O)Nc3ccc4c(c3)OCO4)ccc2O[C@H]1CN(C)C	none (no result: Gli-Sufu antag, 697 NFkB inh, SMARCA2 act, Jurkat NFkB inh)
O=C(NN=C(c1ccccc1)c1ccccn1)c1ccccc1	none (no result: esBAF inh)
Cc1nnc2sc(SCc3ccc(Br)cc3)nn2c1=O	697 NFkB inh 37 (no result: esBAF inh) | 697 NFkB conf inactive

Source: PubChem
